We go through nine molecules from PubChem BioAssay (NCI).

What all share (test): NCI-60 one-dose screen, 48 h (100 = growth as untreated, 0 = no growth, -100 = all killed)
One assay relates to HCT-15 colon. The conditions noted are these: 10 µM unless noted.
The subject of another assay is HT29 colon. The note with it: 10 µM unless noted.
The next assay deals with SNB-75 CNS. The conditions noted are these: 10 µM unless noted.
The test system of a further assay is SNB-19 CNS. The note with it: 10 µM unless noted.
A further assay concerns U251 CNS. The conditions noted are these: 10 µM unless noted.
The next assay relates to SK-MEL-5 melanoma. The conditions noted are these: 10 µM unless noted.
The subject of the next assay is UACC-62 melanoma.
For the next assay, the system named is LOX IMVI melanoma. The note with it: 10 µM unless noted.
A further assay concerns SK-MEL-28 melanoma. The note with it: 10 µM.
A further assay relates to SK-MEL-2 melanoma. The note with it: 10 µM unless noted.
Another assay relates to EKVX NSCLC. The note with it: 10 µM unless noted.
A further assay deals with SN12C renal. The conditions noted are these: 10 µM unless noted.
The subject of a further assay is UO-31 renal. The note with it: 10 µM unless noted.
A further assay has as its system ACHN renal. The conditions noted are these: 10 µM unless noted.
Another assay deals with CAKI-1 renal. The note with it: 10 µM unless noted.
The test system of a further assay is A498 renal. The note with it: 10 µM unless noted.
A further assay deals with HL-60(TB) leukemia. The note with it: 10 µM unless noted.
Another assay relates to CCRF-CEM leukemia. The conditions noted are these: 10 µM unless noted.
The next assay deals with MOLT-4 leukemia. The note with it: 10 µM unless noted.
Another assay deals with PC-3 prostate. The note with it: 10 µM unless noted.

Molecules are shown by their SMILES. “And” between values parts separate entries of the source, which are not always exact repeats. Equal entries are not always repeated. About 83,000 compounds went through this panel and 20% of them were active in at least one assay; those are over-represented in the sample as a whole.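 The test compound was applied at a single concentration to cells in 96-well plates for 48 hours, and percent growth was recorded.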 The source made the active and inactive calls. How the source made its calls: active means growth percent below 10; inactive means the rest.

For the molecule `CC1=C2C(=O)[C@H]3[C@@H](CC=C4C[C@@H](O)CC[C@@]43C)[C@@H]2CC[C@]12O[C@@H]1C[C@H](C)CN[C@H]1[C@H]2C`, the growth with HCT-15 colon was 94.2% (inactive); in the assay with HT29 colon, 82.6% (inactive); in the assay on SNB-75 CNS, 68.6% (inactive); with SNB-19 CNS, 106% (inactive); in the assay on U251 CNS it was 107% (inactive); in the assay with SK-MEL-5 melanoma, 96.8% (inactive). Besides, the growth in the assay with UACC-62 melanoma (10 µM) is 112% (inactive); with LOX IMVI melanoma, 96.4% (inactive); with SK-MEL-28 melanoma, 118% (inactive); with SK-MEL-2 melanoma, 2.09% (active); with EKVX NSCLC, 94.3% (inactive); in the assay with SN12C renal, 102% (inactive). The growth with UO-31 renal was 72.6% (inactive); with ACHN renal it was 108% (inactive); in the assay on CAKI-1 renal, 103% (inactive); with A498 renal it was 103% (inactive); with HL-60(TB) leukemia, 115% (inactive); with CCRF-CEM leukemia, 89.5% (inactive). Also, the growth with MOLT-4 leukemia is 96.9% (inactive).

As to `O=C(O)c1ccccc1.[Ag]`, the growth in the assay on HL-60(TB) leukemia is 113% (inactive).

Consider `COc1cccc2c1cc([N+](=O)[O-])c1c(C(=O)O)cc3c(c12)OCO3`, for which the growth in the assay with HCT-15 colon is 69.3% (inactive) and 105% (inactive); in the assay on HT29 colon, 0.29% (active) and -24.5% (active); with SNB-75 CNS, 79.4% (inactive) and 106% (inactive); in the assay on SNB-19 CNS it was 79.3% (inactive) and 97.7% (inactive); with U251 CNS it was 60.2% (inactive) and 96.7% (inactive); in the assay on PC-3 prostate, 77.3% (inactive) and 73.7% (inactive). The growth was 78.9% (inactive) and 104% (inactive) in the assay with SK-MEL-5 melanoma; 84.3% (inactive) and 96.5% (inactive) in the assay with UACC-62 melanoma (10 µM); -19.4% (active) and 0.694% (active) in the assay with UACC-62 melanoma (100 µM); 70.4% (inactive) and 99.2% (inactive) in the assay with LOX IMVI melanoma; 99.8% (inactive) in the assay with SK-MEL-28 melanoma; 94.4% (inactive) and 104% (inactive) in the assay with SK-MEL-2 melanoma. Further, the growth in the assay on EKVX NSCLC is 84.3% (inactive) and 111% (inactive); in the assay on SN12C renal, 65.1% (inactive) and 113% (inactive); in the assay on UO-31 renal, 76.5% (inactive) and 87.8% (inactive); with ACHN renal, 39.1% (inactive) and 96.1% (inactive); in the assay on CAKI-1 renal it was 9.19% (active) and 88% (inactive); with A498 renal, 87.2% (inactive) and 107% (inactive). The growth in the assay on HL-60(TB) leukemia was 41.6% (inactive) and 79.4% (inactive); in the assay with CCRF-CEM leukemia, 45.8% (inactive) and 77.6% (inactive); with MOLT-4 leukemia it was 35.7% (inactive) and 95.9% (inactive).

Regarding `COc1ccc(OC)c(/C=C/[N+](=O)[O-])c1`, the growth in the assay with HCT-15 colon was -13.4% (active); in the assay on HT29 colon, -29.5% (active); in the assay on SNB-75 CNS, 33.7% (inactive); with SNB-19 CNS, 41.8% (inactive); with U251 CNS, -27.2% (active); in the assay on PC-3 prostate, -29.4% (active). Further, the growth in the assay with SK-MEL-5 melanoma was -16.2% (active); in the assay with UACC-62 melanoma (10 µM), -22.3% (active); with LOX IMVI melanoma, -48.5% (active); in the assay on SK-MEL-28 melanoma it was -20% (active); with SK-MEL-2 melanoma, 1.51% (active); in the assay on EKVX NSCLC it was 67.7% (inactive). For the same molecule, the growth in the assay on SN12C renal was 15.9% (inactive); in the assay on UO-31 renal it was -81.9% (active); in the assay with ACHN renal, -67.9% (active); in the assay on CAKI-1 renal, -3.49% (active); with A498 renal it was 18.5% (inactive); in the assay on HL-60(TB) leukemia it was 1.04% (active). Further, the growth in the assay on CCRF-CEM leukemia was 8.78% (active); in the assay on MOLT-4 leukemia it was -4.18% (active).

Regarding `CC1=C(CO)C2=C(C)C3(CC3)[C@@](C)(O)C(=O)C2=C1`, the growth in the assay with HCT-15 colon was -22.2% (active); in the assay on HT29 colon, -17.8% (active); in the assay with SNB-75 CNS, -83.8% (active); in the assay with SNB-19 CNS, 11.3% (inactive); in the assay with U251 CNS, 2.57% (active); with PC-3 prostate it was -18.8% (active). The growth in the assay on SK-MEL-5 melanoma was -84.1% (active); in the assay on UACC-62 melanoma (10 µM), -81.5% (active); with LOX IMVI melanoma, 22.8% (inactive); with SK-MEL-2 melanoma, -46.8% (active); in the assay with EKVX NSCLC, 0.643% (active); in the assay on SN12C renal it was 20.5% (inactive). The growth in the assay with UO-31 renal is -40.5% (active); with ACHN renal, -16.4% (active); with CAKI-1 renal, -17% (active); with A498 renal, -66.5% (active); in the assay with HL-60(TB) leukemia, -32.9% (active); in the assay with CCRF-CEM leukemia it was 28.6% (inactive). Further, the growth in the assay with MOLT-4 leukemia was 16% (inactive).

Regarding `CN1CCN(c2ccc([N+](=O)[O-])c3no[n+]([O-])c23)CC1`, the growth was -56.3% (active) in the assay on HCT-15 colon; -51.8% (active) in the assay on HT29 colon; -78.2% (active) with SNB-75 CNS; -30.5% (active) with SNB-19 CNS; -95.6% (active) in the assay with U251 CNS; -65.9% (active) in the assay with PC-3 prostate. Further, the growth in the assay on SK-MEL-5 melanoma was -46.6% (active); in the assay with UACC-62 melanoma (10 µM), -58.8% (active); with LOX IMVI melanoma, -46.2% (active); in the assay on SK-MEL-28 melanoma, 17.3% (inactive); in the assay with SK-MEL-2 melanoma, -80.5% (active); in the assay with EKVX NSCLC, -34.4% (active). Besides, the growth in the assay with SN12C renal is -63.9% (active); in the assay on UO-31 renal, -48.4% (active); with ACHN renal it was -84% (active); with CAKI-1 renal, -75.2% (active); in the assay on A498 renal, -34.8% (active); in the assay on HL-60(TB) leukemia, -42.4% (active). In addition, the growth in the assay with CCRF-CEM leukemia is -30.6% (active); in the assay on MOLT-4 leukemia, -46% (active).

As to `c1ccc2c(c1)[nH]c1c2cc[n+]2cc3c(cc12)CCCC3`, in the assay on HL-60(TB) leukemia, the growth is 13.5% (inactive).

For the molecule `NCCc1ccc(OCc2ccccc2)c(OCc2ccccc2)c1`, the growth with HCT-15 colon is 75.3% (inactive); with HT29 colon, 55% (inactive); in the assay on SNB-75 CNS, 63.9% (inactive); in the assay on SNB-19 CNS, 94.5% (inactive); with U251 CNS it was 44.3% (inactive); in the assay on PC-3 prostate, 74.1% (inactive). For the same molecule, the growth with SK-MEL-5 melanoma was 89.3% (inactive); with UACC-62 melanoma (10 µM), 95.9% (inactive); with LOX IMVI melanoma it was 63.2% (inactive); in the assay with SK-MEL-28 melanoma it was 97.3% (inactive); with SK-MEL-2 melanoma, 87.4% (inactive); in the assay with SN12C renal, 86.6% (inactive). Further, the growth is 51.2% (inactive) with UO-31 renal; 71.1% (inactive) in the assay with ACHN renal; 81.6% (inactive) with CAKI-1 renal; 79% (inactive) with A498 renal; 51.4% (inactive) in the assay with HL-60(TB) leukemia; 78.1% (inactive) in the assay with MOLT-4 leukemia.

As to `CCCCCCCCCCCC1CCCC(C)N1` (centres undefined), the growth with HCT-15 colon is 27.7% (inactive); with HT29 colon, 14.9% (inactive); in the assay with SNB-75 CNS, 82% (inactive); in the assay on SNB-19 CNS, 93.2% (inactive); in the assay on U251 CNS, 59.6% (inactive); in the assay on PC-3 prostate, 44.4% (inactive). The growth in the assay with SK-MEL-5 melanoma is 97% (inactive); with UACC-62 melanoma (10 µM), 88.2% (inactive); in the assay with LOX IMVI melanoma it was 52.3% (inactive); in the assay with SK-MEL-28 melanoma it was 96.7% (inactive); with SK-MEL-2 melanoma it was -7.27% (active); in the assay with EKVX NSCLC it was 91.2% (inactive). The growth in the assay on SN12C renal is 75.3% (inactive); in the assay with UO-31 renal, 29% (inactive); in the assay on ACHN renal, 77.8% (inactive); with CAKI-1 renal, 86.6% (inactive); in the assay with A498 renal, 95.8% (inactive); with HL-60(TB) leukemia, -45.8% (active). The growth in the assay with CCRF-CEM leukemia was 16.5% (inactive); in the assay with MOLT-4 leukemia it was 14.1% (inactive).
